# PubChem BioAssay (EPA / NIEHS)
# Inconclusive results are not listed. Activity calls are given as the source filed them. How the source made its calls, unless noted: active means hit-call score of the fitted dose curve at least 0.9, where 1 is the maximum; inactive means score below 0.9.
# How the values were obtained:
# [1] = BSK_3C_VCAM1: BioMAP Diversity Plus: 3C Assay for Vascular cell adhesion molecule 1 (VCAM1) Biomarker Activity (AID 2282999); settings: BioMAP 3C HUVEC, VCAM1 ELISA, cytokine-stimulated; actives raise or lower the signal
# How it was run: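 Human umbilical vein endothelial cells (3C system), biomarker read by ELISA 24 h after dosing; bidirectional fit against DMSO baseline. Cytotoxicity tracked by SRB total-protein staining in parallel cultures at biomarker time.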
# [2] = BSK_4H_Eotaxin3: BioMAP Diversity Plus: 4H Assay for Eotaxin 3 Biomarker Activity (AID 2283000); settings: primary human endothelial cells (HUVEC); actives raise or lower the signal;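 on outcome: CCL26 protein level quantified by ELISA in parallel with SRB cytotoxicity check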
# How it was run: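 Chemicals were added to human umbilical vein endothelium cultures, and Eotaxin-3 was quantified by ELISA at 24 h. Values were derived by bidirectional fitting with DMSO serving as negative control and activity baseline.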
# [3] = target: human Peroxisome Proliferator-activated Receptor alpha (PPARa), PPARA (gene 5465) (UniProt Q07869); experiment: ATG_PPARa_TRANS: Attagene TRANS-FACTORIAL HepG2 Assay for human Peroxisome Proliferator-activated Receptor alpha (PPARa) (AID 2283001; active means hit-call score of the fitted dose curve at least 0.9, where 1 is the maximum)
# Sequence of human Peroxisome Proliferator-activated Receptor alpha (PPARa), PPARA (gene 5465) (Q07869 whole entry, looked up, the tested form may be a part): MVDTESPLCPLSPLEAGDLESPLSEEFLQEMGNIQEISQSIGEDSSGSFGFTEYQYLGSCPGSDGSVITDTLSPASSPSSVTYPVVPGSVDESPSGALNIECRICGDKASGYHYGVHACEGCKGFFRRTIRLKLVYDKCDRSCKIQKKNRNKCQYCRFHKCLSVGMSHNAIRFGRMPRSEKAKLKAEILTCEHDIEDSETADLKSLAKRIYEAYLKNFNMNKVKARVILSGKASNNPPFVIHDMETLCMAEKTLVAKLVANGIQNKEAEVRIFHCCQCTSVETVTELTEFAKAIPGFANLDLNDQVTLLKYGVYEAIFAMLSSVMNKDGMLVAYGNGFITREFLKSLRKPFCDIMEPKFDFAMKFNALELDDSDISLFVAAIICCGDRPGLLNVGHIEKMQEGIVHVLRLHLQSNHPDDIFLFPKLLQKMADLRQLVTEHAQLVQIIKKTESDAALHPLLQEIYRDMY
# How it was run: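 HepG2 cells transiently transfected with multiplexed GAL4-UAS reporters driven by exogenous chimeric NR-Gal4 proteins; reporter mRNA measured after 24 h dosing. Read-out by RT-PCR, 6-FAM labelling, HpaI digestion and capillary electrophoresis; gain of signal versus DMSO.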
# [4] = target: human Peroxisome Proliferator-activated Receptor delta (PPARd), PPARD (gene 5467) (UniProt Q03181); experiment: ATG_PPARd_TRANS: Attagene TRANS-FACTORIAL HepG2 Assay for human Peroxisome Proliferator-activated Receptor delta (PPARd) (AID 2283002; active means hit-call score of the fitted dose curve at least 0.9, where 1 is the maximum)
# Sequence of human Peroxisome Proliferator-activated Receptor delta (PPARd), PPARD (gene 5467) (Q03181 whole entry, looked up, the tested form may be a part): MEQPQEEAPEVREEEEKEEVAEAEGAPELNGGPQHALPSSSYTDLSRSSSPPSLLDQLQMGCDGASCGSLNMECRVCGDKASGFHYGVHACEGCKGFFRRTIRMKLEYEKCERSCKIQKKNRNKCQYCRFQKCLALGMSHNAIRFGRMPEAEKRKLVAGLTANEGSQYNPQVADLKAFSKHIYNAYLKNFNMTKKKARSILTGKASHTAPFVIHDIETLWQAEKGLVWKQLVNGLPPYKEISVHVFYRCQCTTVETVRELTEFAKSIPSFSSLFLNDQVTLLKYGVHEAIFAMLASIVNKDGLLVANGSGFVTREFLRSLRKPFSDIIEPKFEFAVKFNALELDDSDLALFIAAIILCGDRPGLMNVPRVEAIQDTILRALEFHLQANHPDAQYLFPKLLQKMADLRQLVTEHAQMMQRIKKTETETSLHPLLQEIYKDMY
# How it was run: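 HepG2 cells transiently transfected with GAL4-UAS multiplexed reporter units driven by exogenous chimeric NR-GAL4 proteins; 24 h compound exposure. Reporter mRNA measured by RT-PCR, 6-FAM primer extension, HpaI digestion and capillary electrophoresis; gain of signal fitted relative to DMSO.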
# [5] = read-out: Intercellular Adhesion Molecule 1 (ICAM1), ICAM1 (gene 3383); experiment: BSK_3C_ICAM1: BioMAP Diversity Plus: 3C Assay for Intercellular Adhesion Molecule 1 (ICAM1) Biomarker Activity (AID 2283003); settings: primary human endothelial cells (HUVEC); actives raise or lower the signal
# How it was run: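 HUVEC primary cells stimulated under 3C conditions; ICAM1 measured by ELISA 24 h after compound dosing. Curves fitted bidirectionally against the DMSO baseline. Overt cytotoxicity checked by SRB staining of parallel cultures.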
# [6] = BSK_3C_Proliferation: Cell Proliferation Assessment in the BioMAP Diversity Plus: 3C Assay (AID 2283006); settings: primary human endothelial cells (HUVEC);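 on AC50: potency may reflect either rise or fall in cell number versus DMSO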
# How it was run: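 Subconfluent HUVEC (3C system) cultured with chemical; relative cell number read at 48 h by sulforhodamine B total-protein staining (0.1% SRB after 10% TCA fixation, 560 nm). Bidirectional fit relative to DMSO.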
# [7] = target: Peroxisome proliferator-activated receptor gamma (Homo sapiens) (UniProt P37231); experiment: ATG_PPARg_TRANS: Attagene TRANS-FACTORIAL HepG2 Assay for human Peroxisome Proliferator-activated Receptor-gamma (PPARg) (AID 2283007; active means hit-call score of the fitted dose curve at least 0.9, where 1 is the maximum)
# Sequence of Peroxisome proliferator-activated receptor gamma (Homo sapiens) (P37231 whole entry, looked up, the tested form may be a part): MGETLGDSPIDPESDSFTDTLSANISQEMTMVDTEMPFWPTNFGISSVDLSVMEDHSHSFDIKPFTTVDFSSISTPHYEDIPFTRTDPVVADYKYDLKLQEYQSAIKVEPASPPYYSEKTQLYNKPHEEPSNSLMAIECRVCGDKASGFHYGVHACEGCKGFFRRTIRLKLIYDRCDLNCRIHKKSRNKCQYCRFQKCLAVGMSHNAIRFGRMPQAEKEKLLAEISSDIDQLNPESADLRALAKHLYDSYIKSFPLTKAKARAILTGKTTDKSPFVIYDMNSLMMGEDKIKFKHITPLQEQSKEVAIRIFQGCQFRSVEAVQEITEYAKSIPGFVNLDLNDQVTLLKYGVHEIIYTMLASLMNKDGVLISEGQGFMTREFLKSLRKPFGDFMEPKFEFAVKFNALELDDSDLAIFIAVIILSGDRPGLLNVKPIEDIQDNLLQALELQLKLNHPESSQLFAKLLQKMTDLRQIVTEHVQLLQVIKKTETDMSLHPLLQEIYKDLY
# How it was run: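 Transient transfection of HepG2 with GAL4-UAS-driven reporter units; chemical dosing 24 h; total RNA → oligo(dT) RT → PCR with reporter primers → 6-FAM primer extension → HpaI digest 2 h 37 C → capillary electrophoresis. Positive direction vs DMSO.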
# [8] = target: human RAR-related Orphan Receptor gamma (RORg), RORC (gene 6097) (UniProt P51449); experiment: ATG_RORg_TRANS: Attagene TRANS-FACTORIAL HepG2 Assay for human RAR-related Orphan Receptor gamma (RORg) (AID 2283011; active means hit-call score of the fitted dose curve at least 0.9, where 1 is the maximum)
# Sequence of human RAR-related Orphan Receptor gamma (RORg), RORC (gene 6097) (P51449 whole entry, looked up, the tested form may be a part): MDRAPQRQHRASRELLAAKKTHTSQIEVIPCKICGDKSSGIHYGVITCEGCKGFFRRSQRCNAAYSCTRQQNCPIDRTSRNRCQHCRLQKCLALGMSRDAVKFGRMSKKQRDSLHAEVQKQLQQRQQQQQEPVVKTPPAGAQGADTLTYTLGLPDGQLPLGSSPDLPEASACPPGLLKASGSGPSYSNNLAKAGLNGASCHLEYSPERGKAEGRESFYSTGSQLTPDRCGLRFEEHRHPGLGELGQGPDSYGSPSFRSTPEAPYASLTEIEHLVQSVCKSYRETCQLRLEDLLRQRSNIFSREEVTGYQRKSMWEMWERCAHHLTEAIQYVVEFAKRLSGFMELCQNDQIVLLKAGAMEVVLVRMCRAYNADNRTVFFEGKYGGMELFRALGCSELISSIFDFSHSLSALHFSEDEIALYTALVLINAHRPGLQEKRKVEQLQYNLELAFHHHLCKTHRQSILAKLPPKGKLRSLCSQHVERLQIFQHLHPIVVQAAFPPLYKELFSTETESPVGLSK
# How it was run: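 First, HepG2 liver cells were transfected with GAL4-UAS-driven reporter constructs and the RORg-Gal4 fusion. Next, they were treated with chemical for 24 h. Finally, reporter mRNA was quantified by RT-PCR and capillary electrophoresis, with upward activity fitted against DMSO.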
# [9] = target: human Thyroid Receptor alpha (THRa1), THRA (gene 7067) (UniProt P10827); experiment: ATG_THRa1_TRANS: Attagene TRANS-FACTORIAL HepG2 Assay for human Thyroid Receptor alpha (THRa1) (AID 2283014; active means hit-call score of the fitted dose curve at least 0.9, where 1 is the maximum)
# Sequence of human Thyroid Receptor alpha (THRa1), THRA (gene 7067) (P10827 whole entry, looked up, the tested form may be a part): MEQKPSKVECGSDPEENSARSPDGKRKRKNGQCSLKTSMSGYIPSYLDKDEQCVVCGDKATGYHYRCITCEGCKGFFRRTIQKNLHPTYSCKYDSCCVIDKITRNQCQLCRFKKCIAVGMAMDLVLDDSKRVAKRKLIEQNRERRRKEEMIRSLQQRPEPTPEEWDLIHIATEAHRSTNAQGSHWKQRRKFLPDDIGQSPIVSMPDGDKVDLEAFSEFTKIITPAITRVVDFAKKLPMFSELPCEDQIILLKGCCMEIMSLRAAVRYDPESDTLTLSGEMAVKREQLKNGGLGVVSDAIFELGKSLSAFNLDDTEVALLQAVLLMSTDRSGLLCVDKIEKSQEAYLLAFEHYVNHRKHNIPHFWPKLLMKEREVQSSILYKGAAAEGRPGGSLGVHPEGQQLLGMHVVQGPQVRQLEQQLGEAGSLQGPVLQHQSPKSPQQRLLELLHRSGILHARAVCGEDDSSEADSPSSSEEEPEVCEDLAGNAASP
# How it was run: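 Reporter transcript induction, read by capillary electrophoresis of 6-FAM-labelled RT-PCR products, reflects activity of a transfected THRa1-Gal4 fusion in HepG2 liver cells. Cells were dosed for 24 h; activity was fitted in the positive direction against DMSO.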
# [10] = read-out: E-selectin (Homo sapiens) (UniProt P16581); experiment: BSK_3C_Eselectin: BioMAP Diversity Plus: 3C Assay for Eselectin Biomarker Activity (AID 2283015); settings: primary human endothelial cells (HUVEC); actives raise or lower the signal;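 on outcome: cell surface E-selectin protein quantified by ELISA 24 h after dosing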
# How it was run: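 ELISA read-out of E-selectin on endothelial monolayers after 24 h chemical treatment. Human umbilical vein primary cells served as the system, with DMSO defining baseline activity for bidirectional fitting.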
# [11] = read-out: Interleukin-1 alpha (IL1a), IL1A (gene 3552); experiment: BSK_BE3C_IL1a: BioMAP Diversity Plus: BE3C Assay for Interleukin-1 alpha (IL1a) Biomarker Activity (AID 2283016); settings: primary human bronchial epithelial cells; actives raise or lower the signal
# How it was run: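 Human primary bronchial epithelial cells, 24 h chemical exposure; IL-1a quantified by ELISA, fitted bidirectionally against DMSO. Cytotoxicity assessed in parallel by SRB total-protein staining at the time of measurement.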
# [12] = read-out: Monocyte Chemoattractant Protein-1 (MCP1), CCL2 (gene 6347); experiment: BSK_3C_MCP1: BioMAP Diversity Plus: 3C Assay for Monocyte Chemoattractant Protein-1 (MCP1) Biomarker Activity (AID 2283017); settings: primary human endothelial cells (HUVEC); actives raise or lower the signal
# How it was run: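 ELISA read-out of MCP-1 from human umbilical vein endothelial cell cultures harvested 24 h post-dosing. Gain or loss of signal was fitted relative to DMSO.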
# [13] = read-out: Human Leukocyte Antigen - DR isotype (HLADR), HLA-DRA (gene 3122); experiment: BSK_3C_HLADR: BioMAP Diversity Plus: 3C Assay for Human Leukocyte Antigen - DR isotype (HLADR) Biomarker Activity (AID 2283019); settings: primary human endothelial cells (HUVEC); actives raise or lower the signal;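 on outcome: ELISA of cell-surface HLA-DR on HUVEC 24 h after dosing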
# How it was run: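 ELISA readout of surface HLA-DR on human umbilical vein endothelium, taken 24 h after chemical treatment. Gain- and loss-of-signal were both fitted relative to DMSO.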
# [14] = read-out: Monocyte Chemoattractant Protein-1 (MCP1), CCL2 (gene 6347); experiment: BSK_4H_MCP1: BioMAP Diversity Plus: 4H Assay for Monocyte Chemoattractant Protein-1 (MCP1) Biomarker Activity (AID 2283018); settings: primary human endothelial cells (HUVEC); actives raise or lower the signal
# How it was run: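 Human umbilical vein endothelial cells (4H system) exposed to chemicals for 24 h in 96-well format. MCP-1 measured by ELISA; bidirectional fitting against DMSO, with SRB total-protein staining in parallel cultures for cytotoxicity.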
# [15] = target: Nuclear receptor subfamily 1 group I member 2 (Homo sapiens) (UniProt O75469); experiment: ATG_PXR_TRANS: Attagene TRANS-FACTORIAL HepG2 Assay for human Pregnane X Receptor (PXR) (AID 2283008; active means hit-call score of the fitted dose curve at least 0.9, where 1 is the maximum)
# Sequence of Nuclear receptor subfamily 1 group I member 2 (Homo sapiens) (O75469 whole entry, looked up, the tested form may be a part): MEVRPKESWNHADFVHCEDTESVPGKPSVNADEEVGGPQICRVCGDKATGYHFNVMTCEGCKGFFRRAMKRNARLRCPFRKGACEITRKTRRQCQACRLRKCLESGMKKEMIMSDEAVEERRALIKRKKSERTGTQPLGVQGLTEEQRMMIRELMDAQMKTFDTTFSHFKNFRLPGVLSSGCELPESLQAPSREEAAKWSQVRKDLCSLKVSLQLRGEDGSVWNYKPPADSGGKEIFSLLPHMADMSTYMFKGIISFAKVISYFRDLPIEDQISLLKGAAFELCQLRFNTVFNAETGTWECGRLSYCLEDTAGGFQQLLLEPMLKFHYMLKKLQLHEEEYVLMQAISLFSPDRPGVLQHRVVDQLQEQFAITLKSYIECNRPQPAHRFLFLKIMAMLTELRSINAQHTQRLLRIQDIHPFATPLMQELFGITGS
# How it was run: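 Fluorescence intensity of FAM-labelled, HpaI-digested reporter amplicons, separated by capillary electrophoresis, quantifies induction. HepG2 cells with PXR-Gal4 trans-reporter system were exposed 24 h; DMSO defines baseline.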
# [16] = target: Retinoic acid receptor RXR-alpha (Homo sapiens) (UniProt P19793); experiment: ATG_RXRa_TRANS: Attagene TRANS-FACTORIAL HepG2 Assay for human Retinoid X Receptor alpha (RXRa) (AID 2283012; active means hit-call score of the fitted dose curve at least 0.9, where 1 is the maximum)
# Sequence of Retinoic acid receptor RXR-alpha (Homo sapiens) (P19793 whole entry, looked up, the tested form may be a part): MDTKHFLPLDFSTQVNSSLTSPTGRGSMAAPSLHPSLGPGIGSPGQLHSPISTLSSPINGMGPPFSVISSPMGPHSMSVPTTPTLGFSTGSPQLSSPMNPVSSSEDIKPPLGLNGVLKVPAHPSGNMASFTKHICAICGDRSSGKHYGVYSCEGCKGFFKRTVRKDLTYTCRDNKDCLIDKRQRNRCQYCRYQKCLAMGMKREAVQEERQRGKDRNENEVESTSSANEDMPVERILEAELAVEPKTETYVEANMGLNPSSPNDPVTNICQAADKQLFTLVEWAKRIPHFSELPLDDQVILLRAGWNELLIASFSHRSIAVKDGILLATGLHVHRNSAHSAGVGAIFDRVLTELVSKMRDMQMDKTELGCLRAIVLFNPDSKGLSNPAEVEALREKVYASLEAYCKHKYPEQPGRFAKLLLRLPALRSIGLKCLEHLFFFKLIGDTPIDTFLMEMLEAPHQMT
# How it was run: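 HepG2 cells transiently transfected with GAL4-UAS reporter units and chimeric RXRa-Gal4 protein, treated 24 h. Reporter mRNA measured by RT-PCR, fluorescent labelling, HpaI digestion and capillary electrophoresis. Induction fitted against DMSO.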
# [17] = target: human Retinoid X Receptor beta (RXRb), RXRB (gene 6257) (UniProt P28702); experiment: ATG_RXRb_TRANS: Attagene TRANS-FACTORIAL HepG2 Assay for human Retinoid X Receptor beta (RXRb) (AID 2283013; active means hit-call score of the fitted dose curve at least 0.9, where 1 is the maximum)
# Sequence of human Retinoid X Receptor beta (RXRb), RXRB (gene 6257) (P28702 whole entry, looked up, the tested form may be a part): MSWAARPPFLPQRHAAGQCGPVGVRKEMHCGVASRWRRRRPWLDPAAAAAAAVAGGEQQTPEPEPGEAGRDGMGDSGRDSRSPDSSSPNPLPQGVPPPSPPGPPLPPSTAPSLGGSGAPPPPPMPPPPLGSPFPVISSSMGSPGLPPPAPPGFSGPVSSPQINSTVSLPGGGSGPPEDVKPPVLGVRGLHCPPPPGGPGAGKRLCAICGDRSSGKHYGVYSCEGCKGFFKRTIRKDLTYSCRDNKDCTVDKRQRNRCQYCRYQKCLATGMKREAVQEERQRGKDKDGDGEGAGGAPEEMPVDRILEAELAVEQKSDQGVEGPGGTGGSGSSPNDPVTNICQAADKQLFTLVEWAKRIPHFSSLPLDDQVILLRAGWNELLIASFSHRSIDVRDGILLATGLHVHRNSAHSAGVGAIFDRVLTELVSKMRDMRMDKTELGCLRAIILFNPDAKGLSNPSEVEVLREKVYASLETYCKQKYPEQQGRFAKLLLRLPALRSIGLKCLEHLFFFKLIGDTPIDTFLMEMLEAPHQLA
# How it was run: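 HepG2 cells were transiently transfected with multiplexed GAL4-UAS reporters and a chimeric RXRb-Gal4 construct, then exposed for 24 h. Reporter mRNA was quantified by RT-PCR, FAM labeling, HpaI digestion and capillary electrophoresis; gain of signal was scored against DMSO.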
# Sequence of E-selectin (Homo sapiens) (P16581 whole entry, looked up): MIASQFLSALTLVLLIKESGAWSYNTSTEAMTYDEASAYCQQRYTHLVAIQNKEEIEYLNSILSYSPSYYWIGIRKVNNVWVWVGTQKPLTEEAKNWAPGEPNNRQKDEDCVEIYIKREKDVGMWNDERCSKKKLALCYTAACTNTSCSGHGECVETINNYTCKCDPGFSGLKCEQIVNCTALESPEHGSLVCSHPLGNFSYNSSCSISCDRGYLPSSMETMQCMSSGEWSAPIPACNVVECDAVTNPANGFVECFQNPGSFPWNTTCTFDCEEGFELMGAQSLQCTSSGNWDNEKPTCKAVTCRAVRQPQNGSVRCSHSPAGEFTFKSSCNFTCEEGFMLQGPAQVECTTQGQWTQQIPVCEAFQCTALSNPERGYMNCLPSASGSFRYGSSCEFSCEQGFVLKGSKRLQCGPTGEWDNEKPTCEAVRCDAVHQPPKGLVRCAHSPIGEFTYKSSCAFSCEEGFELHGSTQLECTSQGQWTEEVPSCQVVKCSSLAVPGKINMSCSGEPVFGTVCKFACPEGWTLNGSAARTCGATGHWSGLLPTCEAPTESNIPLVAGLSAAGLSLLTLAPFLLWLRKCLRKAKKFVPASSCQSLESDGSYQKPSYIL
smiles,measurement,setting,value
OCC1CO1 (stereo not given),outcome,[1],inactive
same,outcome,[2],inactive
same,outcome,[3],inactive
same,outcome,[4],inactive
same,outcome,[5],inactive
same,outcome,[6],inactive
same,outcome,[7],inactive
same,outcome,[8],inactive
same,outcome,[9],inactive
same,outcome,[10],inactive
same,outcome,[11],inactive
same,outcome,[12],inactive
same,outcome,[13],inactive
[N-]=[N+]=[N-],outcome,[1],inactive
same,outcome,[2],inactive
same,outcome,[3],inactive
same,outcome,[4],inactive
same,outcome,[5],inactive
same,outcome,[6],inactive
same,outcome,[8],inactive
same,outcome,[9],inactive
same,outcome,[10],inactive
same,outcome,[11],inactive
same,outcome,[12],inactive
same,outcome,[14],inactive
same,outcome,[13],inactive
CC(C)(C)c1ccc(O)cc1,outcome,[1],inactive
same,outcome,[2],inactive
same,outcome,[3],inactive
same,outcome,[4],inactive
same,outcome,[5],inactive
same,outcome,[6],inactive
same,outcome,[7],inactive
same,AC50,[15],14.8 µM (active)
same,outcome,[16],inactive
same,AC50,[17],69.3 µM (active)
same,outcome,[10],inactive
same,outcome,[11],inactive
same,outcome,[12],inactive
same,outcome,[13],inactive
ClC(Cl)=C(c1ccc(Cl)cc1)c1ccccc1Cl,AC50,[1],10.7 µM (active)
same,AC50,[2],6 µM (active)
same,outcome,[3],inactive
same,outcome,[4],inactive
same,AC50,[5],28.7 µM (active)
same,AC50,[6],11.7 µM (active)
same,outcome,[7],inactive
same,AC50,[15],2.27 µM (active)
same,outcome,[16],inactive
same,AC50,[17],27.7 µM (active)
same,AC50,[10],20 µM (active)
same,AC50,[11],14.2 µM (active)
same,AC50,[12],12.1 µM (active)
same,AC50,[14],5.93 µM (active)
same,AC50,[13],10.4 µM (active)
